# Assay results as given in paper PMC5540273 (PLoS ONE, 2017).
# Columns and labels:
# Details in all cases: concentration: 1 μM, replicates: in singlicate; n = 1
# [1] = test system: MYLK
# [2] = test system: MYO3A
# [3] = test system: MYO3B
# [4] = test system: T1, NDR1
# T1 construct: gene STK38
# [5] = test system: NDR2
# [6] = test system: NEK10
# [7] = test system: NEK11
# [8] = test system: NEK1
# [9] = test system: NEK2
# [10] = test system: NEK3
# [11] = test system: NEK4
# [12] = test system: NEK5
# [13] = test system: NEK6
# [14] = test system: NEK7
# [15] = test system: NEK9
# [16] = test system: T2, NIK
# T2 construct: gene MAP3K14
# [17] = test system: T3, NIM1
# T3 construct: gene MGC42105
# [18] = test system: NLK
# [19] = test system: T4, OSR1
# T4 construct: gene OXSR1
# [20] = test system: PAK1
# 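Further: KINOMEscan kinase panel screen.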
Structure (SMILES),%Inh [1],%Inh [2],%Inh [3],%Inh [4],%Inh [5],%Inh [6],%Inh [7],%Inh [8],%Inh [9],%Inh [10],%Inh [11],%Inh [12],%Inh [13],%Inh [14],%Inh [15],%Inh [16],%Inh [17],%Inh [18],%Inh [19],%Inh [20]
CCS(=O)(=O)c1ccc(OC)c(Nc2ncc(-c3ccc(F)cc3)o2)c1.Cl [GW591947],0%,6%,0%,10%,0%,9%,0%,0%,0%,0%,0%,9%,0%,0%,11%,0%,5%,22%,4%,0%
COC(=O)c1c(-c2ccccc2)c2cc(Br)ccc2c(=O)n1Cc1ccc(S(C)(=O)=O)cc1,20%,26%,0%,7%,19%,0%,0%,0%,10%,21%,17%,0%,20%,3%,6%,0%,15%,0%,4%,24%
COc1cc2nccc(Nc3ccc(OCc4ccc(NC(C)=O)cc4)cc3)c2cc1OC.Cl [GW440135],13%,20%,0%,0%,0%,12%,0%,0%,0%,0%,0%,0%,0%,100%,94.8%,16%,24%,10%,0%,0%
COc1cc2nccc(Nc3cccc(Oc4ccccc4)c3)c2cc1OC.Cl [GW284543],0%,0%,36%,8%,0%,0%,19%,0%,0%,0%,3%,0%,0%,11%,27%,37%,19%,24%,4%,0%
Nc1ncnc2c1ncn2-c1cccc(F)c1 [SKF-97560],38%,0%,0%,15%,17%,53%,38%,0%,0%,25%,21%,25%,0%,0%,0%,18%,48%,0%,28%,5%
FC(F)(F)c1ccc(-c2ncn(CCCN3CCOCC3)c2-c2ccncc2)cc1 [SB-217780],4%,0%,0%,3%,0%,4%,0%,0%,0%,9%,0%,9%,0%,10%,33%,0%,26%,35%,5%,20%
CCC(=O)c1c(-c2ccccc2)c2cc(Cl)ccc2c(=O)n1Cc1cc(C(=O)NC2CC2)n(C)n1,0%,4%,0%,0%,0%,0%,0%,10%,0%,13%,16%,0%,8%,0%,0%,0%,1%,0%,0%,20%
COc1cccc(C2=C(N(C)c3ccccc3)C(=O)NC2=O)c1 [SB-334865],1%,22%,0%,16%,0%,22%,0%,0%,0%,26%,0%,0%,0%,0%,0%,100%,21%,29%,0%,1%
O=c1cc(N2CCOCC2)nc2n(Cc3ccc(F)c(Cl)c3)ccn12 [GSK2297099],9%,8%,0%,9%,0%,0%,0%,0%,0%,13%,0%,9%,0%,61%,64%,0%,17%,14%,6%,5%
COc1ccc(CNC(=O)NC2CCN(c3ccnc(Nc4ccc(F)cc4)n3)C2)cc1 (stereo not drawn) [GSK1379706],9%,42%,0%,28%,50%,25%,43%,17%,16%,13%,0%,35%,21%,0%,0%,26%,0%,37%,0%,0%
Nc1nccc2scc(-c3ccc4c(c3)CCN4C(=O)Cc3ccccc3)c12 [GSK2576924],4%,11%,5%,27%,3%,9%,0%,0%,4%,10%,0%,14%,0%,0%,18%,23%,8%,0%,7%,18%
COc1cccc(-n2cnc3c(N)ncnc32)c1 [SKF-97416],31%,8%,20%,28%,12%,18%,35%,0%,0%,21%,0%,8%,8%,0%,0%,27%,61%,0%,24%,20%
CCS(=O)c1ccc(-c2coc3ccc(-c4nnc(C)o4)cc23)cc1 (stereo not drawn),0%,0%,3%,0%,0%,5%,0%,0%,0%,1%,0%,0%,0%,0%,0%,0%,11%,0%,0%,0%
COc1cc2ncn(-c3cc(OCCCc4ccccc4)c(C(N)=O)s3)c2cc1OC [GSK205189],23%,3%,0%,0%,0%,0%,0%,0%,36%,0%,0%,0%,0%,0%,6%,0%,0%,0%,2%,36%
Cc1c(Cn2c(C)nn3c(=O)cc(N4CCO[C@H](C)C4)nc23)cccc1C(F)(F)F [GSK2373690],12%,0%,0%,6%,0%,6%,0%,0%,24%,2%,31%,0%,1%,0%,0%,2%,0%,27%,22%,0%
CCn1c(-c2nonc2N)nc2ccccc21 [SB-693162/GW549034],48%,0%,18%,37%,23%,12%,25%,0%,0%,0%,11%,18%,17%,12%,0%,24%,2%,0%,24%,0%
Nc1n[nH]c2nnc(-c3ccccc3)c(-c3ccccc3)c12 [GW554060],16%,0%,0%,9%,10%,9%,5%,0%,0%,4%,0%,0%,0%,0%,0%,100%,28%,0%,9%,0%
Cc1cc(Nc2nc(-c3cccc(C)n3)nc3ccccc23)ccn1 [GW872411],0%,0%,0%,31%,22%,6%,0%,0%,0%,14%,0%,6%,0%,0%,0%,16%,0%,0%,0%,0%
Cc1ccc(-c2ccc3c(ccc4sc5c(c43)NC[C@@H](C)N=C5N(C)C)n2)cn1,0%,0%,0%,0%,0%,0%,0%,0%,0%,20%,0%,0%,0%,0%,0%,0%,0%,0%,0%,0%
COc1cc2ncn(-c3cc(OCc4ccncc4)c(C(N)=O)s3)c2cc1OC [GSK336313],44%,10%,0%,0%,0%,0%,0%,31%,10%,0%,0%,23%,0%,0%,15%,0%,0%,11%,31%,16%
Cl.NS(=O)(=O)c1cccc(Nc2cc(-c3ccc(F)cc3)n[nH]2)c1 [GW824645],0%,0%,0%,47%,5%,8%,0%,0%,0%,14%,0%,0%,0%,0%,0%,45%,3%,0%,0%,4%

Structure (SMILES),%Inh [1],%Inh [2],%Inh [3],%Inh [4],%Inh [5],%Inh [6],%Inh [7],%Inh [8],%Inh [9],%Inh [10],%Inh [11],%Inh [12],%Inh [13],%Inh [14],%Inh [15],%Inh [16],%Inh [17],%Inh [18],%Inh [19],%Inh [20]
CCn1c(-c2ccoc2)nc2cnccc21 [SB-733887],11%,6%,0%,0%,0%,19%,12%,2%,0%,16%,22%,4%,5%,0%,0%,21%,11%,7%,9%,12%
O=C(Nc1n[nH]c2cc(-c3ccccc3F)ccc12)C1CC1 [SB-733371],0%,22%,0%,37%,2%,0%,12%,0%,0%,16%,0%,0%,0%,11%,0%,0%,0%,15%,0%,0%
O=C(Nc1n[nH]c2nc(-c3ccccc3)c(Br)cc12)C1CC1 [SB-708998],7%,0%,13%,18%,0%,4%,0%,0%,15%,0%,3%,2%,0%,0%,3%,31%,9%,33%,11%,10%
Cc1nnc(-c2ccc3ncn(-c4ccc(S(C)=O)cc4)c3c2)o1 (stereo not drawn),0%,2%,48%,21%,0%,2%,0%,5%,0%,0%,0%,0%,17%,2%,13%,3%,0%,0%,0%,8%
Cc1nnc(-c2ccc(C)c(-c3ccc(C(=O)O)cc3)c2)o1 [GW608005],5%,0%,0%,9%,0%,0%,5%,0%,19%,0%,14%,2%,0%,5%,2%,26%,13%,0%,2%,8%
COc1ccc(-n2cnc3c(N)ncnc32)cc1 [SKF-97236],0%,4%,0%,3%,0%,40%,3%,0%,0%,0%,0%,0%,5%,0%,17%,0%,12%,0%,14%,0%
Nc1nc(N)c2nc(-c3ccccc3)[nH]c2n1 [SKF-12778],0%,0%,19%,33%,0%,58%,13%,0%,0%,0%,8%,10%,5%,9%,6%,0%,0%,2%,22%,0%
Cc1cccc(-c2nc(Nc3ccc4c(cnn4C)c3)c3ccccc3n2)n1 [GW876731],0%,0%,0%,17%,68%,0%,46%,0%,14%,0%,0%,49%,12%,2%,5%,11%,16%,25%,0%,6%
CCc1ccc(-c2ccc3c(c2)-c2nn(C)cc2S(=O)(=O)N3C)cc1,3%,96.5%,0%,19%,0%,0%,0%,0%,0%,36%,0%,0%,0%,0%,0%,0%,0%,0%,0%,0%
O=C(Nc1ccc2c(c1)OCO2)NC1CCN(c2ccnc(NCc3ccc(F)cc3)n2)CC1 [GSK1379859],20%,0%,0%,0%,0%,3%,8%,0%,3%,0%,23%,17%,0%,0%,11%,12%,0%,11%,3%,0%
CC(C)(C)c1ccc(C(=O)Nc2cn3cc(-c4ccccc4)ccc3n2)cc1,23%,0%,0%,35%,0%,0%,0%,0%,0%,36%,0%,0%,0%,0%,0%,0%,19%,0%,0%,0%
C[C@@H]1CC[C@H](C(=O)NC2CCCCC2)CN1c1cc(-c2ccc3c(N)n[nH]c3c2)nc(N)n1 [GSK2291363],52%,36%,0%,14%,7%,29%,0%,10%,0%,12%,18%,22%,26%,0%,25%,32%,14%,7%,17%,15%
COc1cc(Nc2nccc(N3CCC(NC(=O)C(C)c4ccc(Cl)cc4)C3)n2)cc(OC)c1OC (stereo not drawn) [GSK1379757],8%,20%,0%,26%,0%,0%,12%,8%,0%,19%,0%,95.5%,0%,0%,19%,0%,0%,0%,0%,10%
COc1cc2ncn(-c3cc(OCc4ccc(S(C)(=O)=O)cc4)c(C(N)=O)s3)c2cc1OC [GW869979],46%,0%,0%,25%,4%,29%,14%,0%,0%,14%,14%,20%,1%,0%,0%,7%,45%,4%,25%,0%
Cc1nc(N(C)[C@H]2CN(C(=O)CC#N)CC[C@H]2C)c2cc[nH]c2n1,10%,0%,9%,0%,13%,0%,0%,0%,0%,3%,4%,11%,7%,0%,0%,0%,0%,7%,0%,0%
Fc1cccc(CSc2nnc(-c3ccc4c(c3)CCO4)o2)c1,2%,0%,0%,16%,22%,0%,0%,0%,1%,19%,20%,6%,10%,13%,12%,0%,0%,0%,3%,28%
CN(C)c1cc(-c2ccc3c(N)n[nH]c3c2)nc(N)n1 [GSK2219329],0%,11%,0%,17%,0%,0%,0%,0%,0%,0%,0%,2%,0%,0%,0%,0%,21%,1%,0%,9%
COc1cc2ncn(-c3cc(OCc4ccncc4Br)c(C(N)=O)s3)c2cc1OC [GW854278],72%,0%,9%,0%,17%,0%,0%,0%,33%,29%,0%,2%,0%,0%,0%,25%,10%,0%,0%,1%
CCC(=O)c1c(-c2ccccc2)c2cc(Cl)ccc2c(=O)n1Cc1cc(S(C)(=O)=O)n(CC(N)=O)n1,0%,0%,0%,32%,0%,0%,0%,0%,0%,32%,0%,0%,0%,0%,0%,0%,14%,0%,0%,32%
Nc1n[nH]c2ncc(-c3ccccc3)cc12 [SB-517081],39%,20%,0%,27%,0%,24%,0%,0%,27%,21%,26%,9%,0%,0%,7%,0%,28%,13%,0%,7%
CCC(=O)c1c(-c2ccccc2)c2cc(Cl)ccc2c(=O)n1Cc1cc(S(C)(=O)=O)n(CCC(C)(C)O)n1,5%,0%,0%,2%,1%,0%,0%,0%,4%,0%,0%,17%,14%,1%,0%,0%,0%,0%,0%,20%
